Assay results as given in PubChem BioAssay AID624300 (Southern Research Specialized Biocontainment Screening …, 2012).
Screen size: about 2,400 compounds; about 360 (15%) were called active.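 How the source made its calls: active means viability falls under 70% at one or more tested concentrations, taken as toxicity; inactive means viability stays over 70% at every dose.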 Not all results are given here. Measured potencies and affinities stand elsewhere.

Assay: HeLa cell cytotoxicity, dose response, cytotoxicity control for MgcRacGAP inhibitor project (AID 624300);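 further: 100% = median of untreated control wells on the same plate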
Conditions: CellTiter-Glo luminescence, 24 h; series mostly up to 100 µM; viability: at the top concentration

| Compound | viability |
| --- | --- |
| CCCCNCC#CCOc1cc(C)ccc1C(C)C | 87.9% (inactive) |
| C=CCNCC(O)COc1ccc(C(C)=O)cc1OC (stereo not drawn) | 98.9% (inactive) |
| O=C(CNCc1ccco1)Nc1ccc(N2CCCCCC2)cc1 | 83.5% (inactive) |
| Cc1ccccc1OCCN1CCCC1 | 101% (inactive) |
| CC1CN(CCCCOc2ccc(Cl)c3ccccc23)CC(C)O1 (stereo not drawn) | 83.8% (inactive) |
| COc1cc(C2NC(=O)C(C#N)=C(S)N2c2ccc(C)cc2)ccc1OC(C)C (stereo not drawn) | 99.7% (inactive) |
| Nc1ccc2ccc(O)cc2c1 | 96.5% (inactive) |
| CCOc1cc(/C=C(\C#N)C(=O)NCc2cccnc2)ccc1O | 94.7% (inactive) |
| CCOc1cc(/C=C(\C#N)C(=O)NCC2CCCO2)ccc1O (stereo not drawn) | 96.2% (inactive) |
| O=C(CCC1CCCC1)N1CCN(C2CCCC2)CC1 | 90.8% (inactive) |
| CC(C)(C)c1cc(C(=O)N/N=C/c2ccc(O)cc2)n(-c2ccccc2)n1 | 105% (inactive) |
| Cc1cccc2sc(NNC(=O)c3cc(=O)c4ccccc4o3)nc12 | 80.6% (inactive) |
| COc1ccc(NC(=S)NCC2CCN(c3ccc(OC)cc3)C2)cc1 (stereo not drawn) | 110% (inactive) |
| C=CCc1cc(Cl)ccc1OCCn1ccnc1 | 101% (inactive) |
| CCOc1cc(/C=N/NC(=O)CN2CCCCC2)ccc1O | 98.7% (inactive) |
| O=C1CSC(=Nc2ccc(O)cc2)N1c1ccc(O)cc1 | 112% (inactive) |
| COc1ccc(NC2CCCN(C(=O)c3cc(C)nc4cc(F)ccc34)C2)cc1 (stereo not drawn) | 102% (inactive) |
| CN(C)c1ccc(N=c2sc3ccccc3n2C)cc1 | 87.8% (inactive) |
| O=C(N/N=C/c1ccc(N2CCOCC2)s1)c1ccc(O)cc1 | 101% (inactive) |
| Cc1c(N=Nc2ccc(N(C)C)cc2)c(=O)n(-c2ccccc2)n1C | 103% (inactive) |
| O=C(N/N=C/c1ccc(O)cc1)c1cc[n+](Cc2ccccc2)cc1 | 102% (inactive) |
| CCc1nnc(NC(=O)CSCc2cc(=O)n3ccsc3n2)s1 | 97.5% (inactive) |
| COc1ccc([C@H]2CN(c3ccc(OC)cc3)C(=O)[C@@H]2CC(=O)Nc2ccccc2)cc1 | 92.8% (inactive) |
| COc1cc(/C=N/NC(=O)C2(O)c3ccccc3-c3ccccc32)ccc1O | 105% (inactive) |

| Compound | viability |
| --- | --- |
| O=C1C=CC(=O)N1c1ccc(Nc2ccccc2)cc1 | 101% (inactive) |
| O=C(O)C1CCN(Cc2cnn(-c3ccccc3)c2-n2cccc2)CC1 | 104% (inactive) |
| COc1cc(/C=N/NC(=O)c2ccc3c(c2)OCO3)ccc1O | 94.8% (inactive) |
| COc1ccc(CCNCCN2CCOCC2)cc1 | 106% (inactive) |
| CN=c1scc(C)n1/N=C/c1ccc(O)cc1O | 83.2% (inactive) |
| CN=c1scc(-c2ccc(F)cc2)n1/N=C/c1ccc(O)c(O)c1 | 90.5% (inactive) |
| Oc1ccc(/C=N/NC(=S)Nc2cccnc2)c(O)c1 | 98.1% (inactive) |
| CN=c1scc(-c2ccco2)n1/N=C/c1ccc(O)c(O)c1 | 97.5% (inactive) |
| COC(=O)c1[nH]c2ccccc2c1NC(=O)Oc1ccccc1 | 88.4% (inactive) |
| Nc1ccc(N2CCOCC2)c(Cl)c1 | 102% (inactive) |
| CC(=Nc1ccc(O)cc1)c1sc2ccccc2c1O | 112% (inactive) |
| Oc1ccc(N=Cc2cc(Br)c(N3CCOCC3)o2)cc1 | 103% (inactive) |
| COc1ccccc1Nc1n[nH]c(=S)s1 | 92.9% (inactive) |
| O=C(Cn1c(C(=O)NCc2ccco2)cc2sccc21)c1ccccc1 | 93.1% (inactive) |
| COc1ccc(C=NNC(=O)c2cc(C)oc2C)cc1O | 81% (inactive) |
| Cc1c(C(=O)N/N=C/c2ccc(O)cc2)sc(=S)n1C | 106% (inactive) |
| Cc1nonc1C(=O)N/N=C/c1ccc(O)c(O)c1 | 91.9% (inactive) |
| Oc1cc(O)c2c(c1)O[C@H](c1ccc(O)c(O)c1)[C@H](O)C2 | 102% (inactive) |
| CCOC(=O)c1c(OCC)[nH]c2c1cc(O)c1ccccc12 | 98.7% (inactive) |
| c1coc(CSSCc2ccco2)c1 | 105% (inactive) |
| COc1cc(/C=N/n2nnnc2N)ccc1O | 93.9% (inactive) |
| Cc1cc(C)cc(NC(=O)C(NCCN2CCOCC2)c2ccccc2)c1 (stereo not drawn) | 94.9% (inactive) |
| CN=c1scc(C)n1/N=C/c1cc(Br)c(O)c(OC)c1 | 93.5% (inactive) |
| Cc1cc(O)ccc1N/C=C1\CCCC1=O | 90.5% (inactive) |

| Compound | viability |
| --- | --- |
| O=c1oc2cc(O)ccc2c2oc3cc(O)ccc3c12 | 98.3% (inactive) |
| CN(C)/C=C/c1oc2ccc(O)cc2c1[N+](=O)[O-] | 94.5% (inactive) |
| CC(C)COc1ccc(N)cc1OCC(C)C | 104% (inactive) |
| Nc1cc2c([N+](=O)[O-])cccc2o1 | 95.3% (inactive) |
| COc1cc(Sc2ccc(C)cc2)c(OC)cc1N | 94.1% (inactive) |
| COc1ccc(NCCC(O)c2ccc(Cl)cc2)cc1 (stereo not drawn) | 106% (inactive) |
| COc1ccc(NC2CCCN(C(=O)COc3ccc(C(C)=O)cc3)C2)cc1 (stereo not drawn) | 100% (inactive) |
| S=c1[nH]nc(-c2ccncc2)n1/N=C/c1ccccc1 | 100% (inactive) |
| COc1ccc(N2CCN(C(=O)c3ccc(Br)o3)CC2)cc1 | 105% (inactive) |
| O=[N+]([O-])c1ccc(C2CC(c3ccccc3)=Nc3ccccc3S2)cc1 (stereo not drawn) | 85.2% (inactive) |
| CCOC1=C/C(=C/c2c(N)n3nc(S(=O)(=O)CC)sc3nc2=O)C=CC1=O | 108% (inactive) |
| COc1ccc(OC(=O)c2cc(S(=O)(=O)N3CCCC3)ccc2Cl)cc1 | 97% (inactive) |
| O=C(Cn1c(C(=O)NCC2CCCO2)cc2sccc21)c1ccccc1 (stereo not drawn) | 93.5% (inactive) |
| CCOc1cc(/C=N\NC(=O)CC(=O)NCCc2ccccc2)ccc1O | 101% (inactive) |
| CS(=O)(=O)c1ccc2c(c1)sc1nc(=O)c(/C=C3/C=CC(=O)C(O)=C3)c(N)n12 | 94.4% (inactive) |
| COc1ccc(NCC(O)COc2ccc(C(C)(C)C)cc2)cc1 (stereo not drawn) | 100% (inactive) |
| CCCCN(C)C(=O)C1CCN(Cc2ccc(OCc3ccccc3)cc2)CC1 | 90.2% (inactive) |
| O=C(NCCNCC(O)COc1ccc(O)cc1)N1CCOCC1 (stereo not drawn) | 109% (inactive) |
| C#CCOc1ccccc1CNC1CCN(Cc2ccccc2)CC1 | 97.2% (inactive) |
| O=C(Cc1coc2cc(O)ccc12)NNC(=O)c1ccc(Br)s1 | 111% (inactive) |
| CCc1ccc(CNc2ccc(N3CCN(C(C)=O)CC3)cc2)cc1 | 99.8% (inactive) |
| COc1cc(N=Nc2ccc(C)cc2S(N)(=O)=O)c(C)cc1N | 94.5% (inactive) |
| COc1cc(/C=N/NC(=O)CCNC(=O)c2ccccc2Cl)ccc1O | 97.2% (inactive) |
| COc1cc(/C=C/C(=O)OCC(=O)Nc2ccc3c(c2)OCCO3)ccc1O | 115% (inactive) |

| Compound | viability |
| --- | --- |
| CN(c1ccc(O)cc1)c1nc(-c2cccnc2)cs1 | 98.8% (inactive) |
| Oc1ccc(-c2csc(NCc3ccco3)n2)cc1 | 110% (inactive) |
| COc1ccc(N)cc1NC(=O)CN1CCOCC1 | 92.2% (inactive) |
| CC/C(=N\O)c1ccc(O)c(OC)c1 | 99.7% (inactive) |
| CC(C(=O)N(C)Cc1ccccc1)N1CCN(C/C=C/c2ccccc2)CC1 (stereo not drawn) | 93.8% (inactive) |
| COc1ccc(N2CCN(C(=O)CCCn3c(=O)c4cccn4c4cccnc43)CC2)cc1 | 96% (inactive) |
| COc1cccc(CN2CCN(Cc3cc(OC)c(OC)c(OC)c3)CC2)c1OC | 100% (inactive) |
| Nc1c(Cl)ncnc1N/N=C/c1ccc(O)cc1 | 108% (inactive) |
| Oc1ccc(/C=N/Nc2nccnc2Cl)c(O)c1 | 97.6% (inactive) |
| CCOc1cc(/C=N/Nc2ncnc(Cl)c2N)ccc1O | 87% (inactive) |
| COc1cc(/C(C)=N/NC(=O)C(O)(c2ccccc2)c2ccccc2)ccc1O | 96.5% (inactive) |
| Cc1nc(C/C(=N\N)c2ccc(O)cc2O)cs1 | 98% (inactive) |
| O=C1CC(SC(=S)C2CCCC2=O)C(=O)N1 (stereo not drawn) | 100% (inactive) |
| CC(CN1CCN(Cc2ccccc2)CC1)c1ccccc1 (stereo not drawn) | 98.4% (inactive) |
| Cc1ccc(SCCN2CCN(Cc3ccccc3)CC2)cc1 | 92.2% (inactive) |
| CC(=O)c1c(Nc2ccc3c(c2)OCCO3)oc(C)cc1=O | 102% (inactive) |
| CC(=O)N1CCN(c2ccc(N)cc2)CC1 | 104% (inactive) |
| Oc1ccc(/C=N/n2cc(-c3ccccc3)[nH]c2=S)cc1 | 97.2% (inactive) |
| Nc1ccc(C(=O)N/N=C/c2ccc(N3CCOCC3)s2)cc1 | 105% (inactive) |
| CN(c1ccccc1)c1ccc(/C=N/N2CCOCC2)cc1 | 106% (inactive) |
| Oc1ccc(-c2csc(Nc3cccnc3)n2)cc1 | 91% (inactive) |
| Oc1ccc(-c2csc(Nc3ncccn3)n2)cc1 | 100% (inactive) |
| C#CCOCCOCCOCCNc1nc(N2CCN(C(=O)[C@H](CCCCN)n3cc([C@@H](N)C(C)CC)nn3)CC2)nc(N2CCN(C(=O)[C@H](CCCCN)n3cc([C@@H](N)CC(C)C)nn3)CC2)n1 (stereo partly drawn) | 101% (inactive) |
| Cc1ccc(N2CC(C(=O)Nc3ccc(N(C)C)cc3)CC2=O)cc1C (stereo not drawn) | 94.4% (inactive) |

| Compound | viability |
| --- | --- |
| O=C(O)c1ccc(S(=O)(=O)c2ccc3c(c2)C(=O)N(NC(=O)c2cccnc2)C3=O)cc1 | 102% (inactive) |
| Cc1cc(=O)oc2c(O)c(O)ccc12 | 87.6% (inactive) |
| O=C(O)c1cccc2cccc(-c3c4ccc(=O)c(O)c-4oc4c(O)c(O)ccc34)c12 | 97.2% (inactive) |
| CC(C(=O)NCC(=O)Nc1ccc(F)c(F)c1F)N1CCN(c2ccc(O)cc2)CC1 (stereo not drawn) | 107% (inactive) |
| Cc1cc(C(=O)c2cnc(/N=C/N(C)C)s2)cc(C)c1O | 94.2% (inactive) |
| COc1cc(/C=N/NC(=O)C(=O)N2CCCC2)ccc1O | 103% (inactive) |
| Oc1ccc(Br)cc1C=Nc1ccc2[nH]ncc2c1 | 90.4% (inactive) |
| Oc1ccccc1/C=N/n1c(-c2ccccc2)n[nH]c1=S | 104% (inactive) |
| O=[N+]([O-])c1cccc(/C=N/n2c(-c3cccnc3)n[nH]c2=S)c1 | 98.9% (inactive) |
| CCN(c1ccccc1)S(=O)(=O)c1ccc(OC)c(NC(=O)CNCCc2ccccc2)c1 | 94.7% (inactive) |
| CCOC(=O)CCNC(C)C1COc2ccccc2O1 (stereo not drawn) | 102% (inactive) |
| O=C(COC(=O)c1c2c(nc3ccccc13)/C(=C/c1ccco1)CC2)NC1CCCC1 | 89.1% (inactive) |
| CC(C)c1ccc(NC(=O)CNCC(c2ccccc2)N(C)C)cc1 (stereo not drawn) | 98.1% (inactive) |
| COC(C(=O)N/N=C(\C)CC(=O)Nc1ccc(N(C)C)cc1)c1ccccc1 (stereo not drawn) | 106% (inactive) |
| COc1cc(N=Nc2c(C)n(C)n(-c3ccccc3)c2=O)ccc1N | 95.7% (inactive) |
| Oc1ccc(/C=N/N=C/c2ccc(O)cc2)cc1 | 102% (inactive) |
| COc1cccc(OC)c1OCCCCN1CCCC1 | 102% (inactive) |
| Cc1cccn2c(NCc3ccc4c(c3)OCO4)c(-c3ccc(O)cc3)nc12 | 98.5% (inactive) |
| C/C(CC(=O)Nc1ccc(N(C)C)cc1)=N\NC(=O)c1ccc([N+](=O)[O-])cc1Cl | 103% (inactive) |
| Cc1cc(/C=C(\C#N)C(=O)N2CCCCC2)cc(C)c1O | 94.2% (inactive) |
| COc1ccc(N2C(=O)CC(Nc3ccc(N4CCOCC4)cc3)C2=O)c(OC)c1 (stereo not drawn) | 106% (inactive) |
| CN1C=CC(=CC=C2C=CC(=O)C=C2)C=C1 | 93.8% (inactive) |
